Screening results as filed in PubChem.
ELG1 genotoxic = genotoxicity induction in ELG1-luciferase HEK293T cells; AID 504466; Potency, µM (titrated, usually from 46 µM), without a hit: at the highest dose activity change, positive = activation, usual class: activators; 330,000 compounds, 1.3% hits; HEK293T ELG1-luciferase reporter, luminescence, 16 h; also: % of control where 0% means no effect; nearly all actives have a fitted effect of over 60% in size
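HEK293T cells expressing luciferase-tagged ELG1 were treated with compound or DMSO for 16 hr at 37°C. Luciferase activity was then read after 30 min with ONE-Glo at room temperature; rising signal flags genetic stress.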
NPC1 prom act = activates the NPC1 promoter | Huh7 NPC1 promoter luciferase reporter, 24 h | Potency, µM (titrated, usually from 9.22 µM), for the others: top-dose activation, usual class: activators | 320,000 compounds, 2.4% hits | AID 485313; also: % of control where 0% means no effect; nearly all actives have a fitted effect of over 60% in size
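In 1536-well qHTS, Huh7 cells harboring an NPC1 promoter–luciferase construct received compound for 24 h; activation was quantified by luminescence following luciferase reagent addition.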
Luc counter = Kinase-Glo luciferase inhibition (counter-screen). Q27757. Kinase-Glo luciferase, ATP luminescence, 8 min. Potency, µM (highest dose often 38.3 µM), without a hit: at the highest dose activity change, negative = inhibition, hits mostly inhibitors. 200,000 compounds, 0.28% hits. AID 1379; also: % is scaled to controls: 0 for no effect and ±100 for the full control effect; nearly all actives have a fitted effect of over 60% in size
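Compounds were added to a substrate mix at pH 7.2 (50 mM imidazole, 10 uM ATP, within the enzyme's linear range), followed by Kinase-Glo detection reagent; luminescence was measured after 8 minutes at ambient temperature.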
SMN2 splice up = enhancers of SMN2 splice variant expression; HEK293 SMN2-luciferase splicing reporter, luminescence, 30-36 h; Potency, µM (titrated, usually from 46.1 µM), for the others: at the top dose activity change, positive = activation, most hits filed as activators; 210,000 compounds, 2.8% hits; also: % of control where 0% means no effect; nearly all actives have a fitted effect of over 55% in size
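qHTS luciferase splicing reporter: luminescence rises when SMN2 exon 7 is included in transfected HEK293 cells. Compound exposure lasted 30-36 h at 37C, with 4.5 mM final sodium butyrate as control, followed by a ONE-Glo read.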
Rab9 promoter act = Rab9 promoter activation; Huh7 Rab9 promoter-luciferase reporter, luminescence, 24 h; Potency, µM (top dose mostly 9.22 µM), for the others: at the top dose activation, negative = inhibition, hits mostly activators; 320,000 compounds, 2.8% hits; AID 485297; also: % of control where 0% means no effect; nearly all actives have a fitted effect of over 60% in size
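Huh7 reporter line, Rab9 promoter upstream of luciferase. Compound exposure 24 h at 37 °C in reduced-serum medium with 10% FBS. Read-out: luminescence.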
FLuc modulator = firefly luciferase modulation, counter-screen for miR-21 project; P08659; purified FLuc, Km substrates, luminescence inhibition; Potency, µM (top dose mostly 57.5 µM), for inactives: at the top dose activity change, negative = inhibition, usual class: inhibitors; 360,000 compounds, 6.9% hits; AID 588342;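 also: plate controls were vehicle for no effect and reference inhibitor for full effect; nearly all actives have a fitted effect of over 55% in size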
Target sequence (P08659 whole entry, looked up): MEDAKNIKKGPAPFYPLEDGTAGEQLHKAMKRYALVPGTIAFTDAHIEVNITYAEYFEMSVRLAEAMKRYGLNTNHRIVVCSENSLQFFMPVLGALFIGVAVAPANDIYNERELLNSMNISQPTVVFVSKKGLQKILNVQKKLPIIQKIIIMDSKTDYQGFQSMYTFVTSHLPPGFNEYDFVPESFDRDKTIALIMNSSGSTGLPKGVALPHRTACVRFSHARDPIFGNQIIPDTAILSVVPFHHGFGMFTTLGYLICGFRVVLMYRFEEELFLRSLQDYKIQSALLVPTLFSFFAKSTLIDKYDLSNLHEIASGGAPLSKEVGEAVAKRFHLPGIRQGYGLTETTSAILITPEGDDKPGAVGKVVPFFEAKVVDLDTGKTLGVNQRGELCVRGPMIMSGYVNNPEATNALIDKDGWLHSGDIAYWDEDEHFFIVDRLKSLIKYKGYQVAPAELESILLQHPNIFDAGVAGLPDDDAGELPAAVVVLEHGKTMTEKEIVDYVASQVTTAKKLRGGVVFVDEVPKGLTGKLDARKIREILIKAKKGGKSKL
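Purified P. pyralis luciferase (10nM final) with 10uM D-luciferin and 10uM ATP (Km levels) in 50mM Tris acetate pH 7.5, 10mM Mg acetate, 0.01% Tween-20, 0.05% BSA; qHTS 6-point titration, ~60 µM downward; luminescence read.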
An asterisk follows results filed as active; ? = inconclusive; / = no result given. A selection: hits, their analogues and other compounds. The true share with any hit is near 7.3%. Calls follow the shape of the dose curve; as a rule, active = well fitted curve in the direction sought with a large enough effect; inconclusive = small, poorly fitted or top-dose-only effect, or another doubt; inactive = no such curve, though single readings can be large; an effect the other way counts as inactive or inconclusive. Potency is read from the fitted curve at half-maximal effect.

SMILES	ELG1 genotoxic	NPC1 prom act	Luc counter	SMN2 splice up	Rab9 promoter act	FLuc modulator
Fc1ccccc1-n1cc(-c2ccccc2)[nH]c1=S	7.5%	5.0%	2.0%	13.4%	22.0%	-20.9%
CC(C)(C)c1csc(NC(=O)c2ccncc2)n1	-4.9%	-6.7%	-2.3%	-63.7%	-5.8%	?
O=C(Nc1ccc(N2CCOCC2)cc1N1CCOCC1)c1ccccc1	-2.2%	/	/	/	/	/
Cc1cc(C)nc(N/N=C/c2ccccc2)n1	3.0%	-0.7%	2.9%	20.5%	?	-19.0%
O=C(COC(=O)c1cnc(Cl)c(Cl)c1)NC1CCCCCC1	-3.0%	-1.6%	/	/	-2.3%	0.6%
CCOc1nc(C)ccc1-c1noc(-c2ccco2)n1	?	?	-1.8%	12.3%	?	-16.8%
Cc1cccc(NC(=O)CSc2nnc(-c3cc(C)n(-c4ccccc4)c3C)o2)c1C	-0.4%	-1.0%	1.5%	5.0%	-2.5%	16.9µM*
COc1nc(-c2ccccc2)nnc1-c1ccccc1	8.2µM*	?	-2.3%	12.6µM*	3.16µM*	5.36µM*
COCCNC(=O)c1ccc2c(c1)CCN2S(C)(=O)=O	2.3%	-0.4%	3.7%	-10.8%	0.0%	3.2%
COc1ccc(OCCNC(=O)Nc2cc(F)c(F)cc2Cl)cc1	-7.2%	-0.5%	1.0%	2.0%	-2.9%	2.4%
O=C(Nc1cccc(-c2cn3ccccc3n2)c1)c1ccccc1	-2.2%	24.1%	-0.2%	?	?	4.78µM*
CN(C)CCN(C(=O)c1ccc2c(c1)CCCC2)c1nc2c(F)cccc2s1	?	2.1%	/	/	6.1%	10.7µM*
CCOc1ccccc1NC(=S)NC(=O)c1ccco1	1.3%	-0.4%	/	/	3.5%	?
COc1ccc(-c2nc3ccccc3o2)cc1NC(=O)COc1cc(C)cc(C)c1	/	/	/	/	/	-5.8%
Cc1ccc2cc(/C=N/Nc3nc4ccccc4[nH]3)c(Cl)nc2c1	?	2.82µM*	6.31µM*	5.01µM*	0.631µM*	0.0849µM*
C/C(=N\NC(=O)c1ccc2c(c1)OCCO2)c1ccccc1	0.326µM*	?	/	/	2.9%	0.379µM*
COc1cccc2[nH]c3c(N4CCCCC4)ncnc3c12	27.3%	27.7%	2.0%	4.1%	9.9%	13.5µM*
Cc1ccc(S(=O)(=O)Nc2cc3c(cc2NCc2ccccc2)n(C)c(=O)n3C)cc1	/	/	/	14.1µM*	/	?
COc1ccc(C(=O)/C=C/Nc2cccc(O)c2)cc1	1.46µM*	1.8%	?	?	?	0.379µM*
COc1ccc(NC(=O)c2ccc(OC(F)F)cc2)cc1Cl	?	2µM*	-12.1%	11.2µM*	2.51µM*	2.69µM*
O=C(COc1ccccc1Cl)Nc1ccccc1C(=O)Nc1cccc(C(=O)O)c1	?	?	/	/	?	7.57µM*
O=C(Nc1ccc(F)cc1)c1nc2c(nnn2Cc2cccc3ccccc23)c(=O)[nH]1	-0.5%	-4.3%	/	/	0.2%	26.9µM*
CN(c1ccccc1)S(=O)(=O)c1nnc(NC(=O)c2cccs2)s1	/	/	/	/	/	1.07µM*
O=[N+]([O-])c1cccc(-c2ccc(/C=N/Nc3nc(N4CCCCC4)nc(N4CCCCC4)n3)o2)c1	-7.3%	-4.0%	-0.5%	-37.1%	2.5%	-7.1%
CCOC(=O)C(=O)Nc1ccc(Oc2ccccc2)cc1	4.3%	-2.9%	-8.2%	5.4%	-27.0%	15.1µM*
Cc1ccc(/C=C/c2nc3ccccc3[nH]2)cc1	/	/	/	/	/	0.0757µM*
C/C(=N\Nc1nccnc1Cl)c1ccc([N+](=O)[O-])cc1	-0.3%	0.6%	-0.3%	-25.7%	-4.2%	3.3%
c1ccc(Sc2ncnc3c2oc2ccccc23)cc1	?	?	-9.0%	?	?	8.49µM*
COc1cc(Br)cc(Br)c1OCC(=O)N/N=C/c1c(C)n(C)n(-c2ccccc2)c1=O	-1.6%	-2.6%	/	/	-8.0%	0.7%
COc1ccc(CCn2c(N)c(C(=O)NCc3ccco3)c3nc4ccccc4nc32)cc1OC	-10.9%	8.2%	0.3%	-6.9%	-1.4%	-17.8%
